High-throughput results: PubChem BioAssay, National Center for Advancing Translational Sciences (NCATS)
TDP1 cell CPT: DT40-hTDP1 cell growth loss with CPT | AID 686979 | chicken DT40 Tdp1-/-;hTDP1 cells + 20 nM CPT, ATP luminescence, 48 h | 12% of 420,000 active | Potency, µM (top dose mostly 46.2 µM), actives largely listed as inhibitors; note: nearly all actives have a fitted effect of over 55% in size
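Cell growth measured by CellTiter-Glo luminescence after a minimum 48 h, 37 C compound exposure with 20 nM CPT in Tdp1-knockout DT40 cells stably expressing hTDP1, seeded 400/well; qHTS titration format.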
ClpP mod: qHTS Assay for Activators of ClpP; ATP-dependent Clp protease proteolytic subunit (Bacillus subtilis (strain 168)), P80244; purified B. subtilis ClpP, FRET peptide cleavage, 20 min; Potency, µM (highest dose often 57.5 µM); 1.9% of 340,000 active; AID 651965, 2013; active = well fitted falling curve with a large enough effect; inconclusive = small, poorly fitted or top-dose-only effect; inactive = no such curve, though single readings can be large or run the other way; note: the source files actives as falling curves though it sought activators and does not explain the sign; nearly all actives have a fitted effect of over 65% in size
Target sequence (P80244 whole entry, looked up): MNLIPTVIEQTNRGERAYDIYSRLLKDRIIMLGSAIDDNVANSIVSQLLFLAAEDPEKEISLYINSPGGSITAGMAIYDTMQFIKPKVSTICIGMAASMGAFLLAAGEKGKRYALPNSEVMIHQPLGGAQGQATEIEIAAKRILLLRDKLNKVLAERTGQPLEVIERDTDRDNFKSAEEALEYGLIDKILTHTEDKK
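Buffer: 100 mM Tris/HCl pH8, 100 mM KCl, 0.05% low protease BSA, 2.5% glycerol, 0.01% Tween-20. ClpP 10 microg/mL final; 20 min RT; delta FRET normalized to ADEP and DMSO controls.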
IL1B secr inh: inhibitors of inflammasome signaling (IL-1 beta secretion); activity change, % at 57.5 µM; 4.7% of 360,000 active; THP-1 LPS/ATP IL-1B secretion, AlphaLISA, 16 h; hits give low values; in the data active = activity change below about -50%; inconclusive = mostly about -30% to -49%
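THP-1 cells pretreated 1 hr with compounds (up to 57.5 uM final), then stimulated with LPS (250 ng/mL final) plus ATP (1.25 mM final); secreted IL-1B measured by AlphaLISA after 16 hr, decreased signal indicating inhibition.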
DRD3 antagonist: antagonists of human D3 dopamine receptor | P35462 | D3R cells, DiscoveRx beta-arrestin luminescence, antagonist mode; hits give low values | max response, negative = inhibition, % | 2.5% of 360,000 active | AID 652054; in the data active = max response below about -50%; inconclusive = no clear call, values can overlap the other calls
Target sequence (P35462 whole entry, looked up): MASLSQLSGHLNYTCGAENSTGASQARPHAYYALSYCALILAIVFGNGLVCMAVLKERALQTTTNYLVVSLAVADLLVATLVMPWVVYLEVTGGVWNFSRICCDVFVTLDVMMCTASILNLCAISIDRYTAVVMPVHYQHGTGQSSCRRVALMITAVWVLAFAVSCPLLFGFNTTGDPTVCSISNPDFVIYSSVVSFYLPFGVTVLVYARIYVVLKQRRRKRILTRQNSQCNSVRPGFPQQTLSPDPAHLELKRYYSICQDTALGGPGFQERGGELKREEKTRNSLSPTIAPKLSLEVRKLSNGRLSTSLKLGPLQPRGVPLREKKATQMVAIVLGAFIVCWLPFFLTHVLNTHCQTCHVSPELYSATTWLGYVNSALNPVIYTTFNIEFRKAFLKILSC
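Cells expressing the human receptor were seeded at 1500 cells/well, incubated overnight at 37 degrees C in 5% CO2, then exposed to library compounds with dopamine controls for 90 minutes at 37 degrees C before luminescent detection.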
D3 ag: activates the human D3 dopamine receptor | P35462 | D3R DiscoveRx beta-arrestin cells, luminescence, 90 min | max activation, % | 0.58% of 410,000 active; in the data active = max activation above about 30%
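Agonist-mode cell screen: cells plated at 1500/well and incubated overnight at 37 °C, then exposed to library compounds for 90 min at 37 °C. Detection reagent was added for 30–60 min at room temperature, and luminescence was read.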
TDP1 cell noCPT: qHTS for Inhibitors of human tyrosyl-DNA phosphodiesterase 1 (TDP1): qHTS in cells in absence of CPT; AID 686978, 2013; DT40 Tdp1-/- hTDP1 cells, no CPT, ATP luminescence, 48 h; 15% of 420,000 active; Potency, µM (top dose mostly 46.2 µM), hits mostly inhibitors; note: nearly all actives have a fitted effect of over 55% in size
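Luminescent ATP content (CellTiter-Glo) served as the growth readout. Knockout chicken DT40 cells expressing human TDP1 were exposed to compounds without camptothecin for a minimum 48 hr at 37 °C.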
A number is an active result; [ ] = dose if it differs, or a comment. The list is not random: actives were taken first. Their share in the collection is about 21%. Unless noted, calls come from the whole dose curve; as a rule, active = well fitted inhibition curve with a large enough effect; inconclusive = small, poorly fitted or top-dose-only effect; inactive = flat fitted curve, though single readings scatter.

`CCCC(=O)NC(=S)Nc1ccccc1C(F)(F)F` gave TDP1 cell CPT inactive, ClpP mod inactive, IL1B secr inh inactive, DRD3 antagonist inactive, D3 ag inactive and TDP1 cell noCPT inactive.
CSc1nc(O)c(C(c2cccc([N+](=O)[O-])c2)c2c(O)nc(SC)[nH]c2=O)c(=O)[nH]1 was read as TDP1 cell CPT inactive, ClpP mod inactive, IL1B secr inh inactive, DRD3 antagonist inactive, D3 ag inactive and TDP1 cell noCPT inactive.
O=C(O)C1CCC[C@@H]2[C@@H]3CC(CN12)[C@@H]1CCCCN1C3 (stereo partly drawn) was read as TDP1 cell CPT inactive[9.04 µM] and TDP1 cell noCPT inactive[9.04 µM].
Screening CC(C)Cc1nc(N2CCN(C(=O)c3ccco3)CC2)c(C#N)c2c1CCCC2 returned TDP1 cell CPT 23µM, ClpP mod inactive, IL1B secr inh inactive, DRD3 antagonist inactive, D3 ag inactive and TDP1 cell noCPT inconclusive.
Cc1ccc(OCC(=O)N/N=C/c2cn(C)c3ccccc23)cc1 was read as TDP1 cell CPT inactive, ClpP mod inactive, IL1B secr inh inactive, DRD3 antagonist inactive, D3 ag inactive and TDP1 cell noCPT inactive.
For CC(NC(=O)C12CC3CC(CC(C3)C1)C2)C(=O)N/N=C/C1=C(N2CCOCC2)C(=C\c2cccc([N+](=O)[O-])c2)/CC1 (stereo not drawn) the results were TDP1 cell CPT inconclusive, ClpP mod inactive, IL1B secr inh inactive, DRD3 antagonist inactive, D3 ag inactive and TDP1 cell noCPT 12µM.
NC(=O)c1ccccc1NC(=O)/C=C/c1ccc(Cl)cc1 was read as TDP1 cell CPT inconclusive, ClpP mod inactive, IL1B secr inh inactive, DRD3 antagonist inactive, D3 ag inactive and TDP1 cell noCPT 16µM.
For Cc1ccc(CNC(=O)c2cccc(-n3cnc4cccnc43)c2)cc1 the results were TDP1 cell CPT inconclusive, ClpP mod inactive, D3 ag inactive and TDP1 cell noCPT inconclusive.
For Cc1ccccc1CNCc1c(C(=O)O)c(C)n(Cc2ccc(F)cc2Cl)c1C the results were TDP1 cell CPT inactive, ClpP mod inactive, D3 ag inactive and TDP1 cell noCPT inactive.
Screening OC(CN1CCC(Cc2ccccc2)CC1)c1ccccc1 (stereo not drawn) returned TDP1 cell CPT inactive, ClpP mod inactive, IL1B secr inh inactive, DRD3 antagonist -88, D3 ag inactive and TDP1 cell noCPT inactive.
COc1ccc(C(=O)ON=C2C=C(C)C(=O)C(C)=C2)cc1 was read as TDP1 cell CPT 13µM, ClpP mod inactive, IL1B secr inh inconclusive, DRD3 antagonist inactive, D3 ag inactive and TDP1 cell noCPT 23.1µM.
Screening CCc1cccc(C)c1NC(=O)C1CCCO1 (stereo not drawn) returned TDP1 cell CPT inactive, ClpP mod inconclusive, IL1B secr inh inactive, DRD3 antagonist inactive, D3 ag inactive and TDP1 cell noCPT inactive.
For CCCCOc1ccc(NC(=O)Cn2nnnc2-c2ccccc2F)cc1 the results were TDP1 cell CPT inactive, ClpP mod inactive, D3 ag inactive and TDP1 cell noCPT inactive.
For CCOc1cc(C)c(S(=O)(=O)Nc2ccc(F)cc2)cc1C the results were TDP1 cell CPT 15.8µM, ClpP mod inactive, IL1B secr inh inactive, DRD3 antagonist inactive, D3 ag inactive and TDP1 cell noCPT 15.8µM.
`CCOc1ccc(/C=C/C(O)=C2/C(=O)N(C)C3(C)CC2c2ccccc2O3)cc1OC` (stereo not drawn) gave TDP1 cell CPT 5.8µM, IL1B secr inh -101, DRD3 antagonist inactive, D3 ag inactive and TDP1 cell noCPT 8.2µM.
For O=c1oc2ccccc2c2c1ncn2CCN1CCOCC1 the results were TDP1 cell CPT inconclusive, ClpP mod inactive, IL1B secr inh inactive, DRD3 antagonist inactive, D3 ag inactive and TDP1 cell noCPT inconclusive.
For CCCOc1ccc(S(=O)(=O)N2CCOCC2)cc1[N+](=O)[O-] the results were TDP1 cell CPT inactive, ClpP mod inactive, IL1B secr inh inactive, DRD3 antagonist inactive, D3 ag inactive and TDP1 cell noCPT inactive.
Screening Cc1cccc(NC(=O)c2ccc(N3CCOCC3)c([N+](=O)[O-])c2)n1 returned TDP1 cell CPT inconclusive, ClpP mod inconclusive, IL1B secr inh inactive, DRD3 antagonist inactive, D3 ag inactive and TDP1 cell noCPT inconclusive.
For O=C(NCc1ccccc1Br)c1cnc2sc(N3CCCCCC3)nn2c1=O the results were TDP1 cell CPT 23µM, ClpP mod inconclusive, D3 ag inactive and TDP1 cell noCPT 4.1µM.
For COc1ccc(N(CCOc2ccccc2)S(=O)(=O)c2ccccc2)cc1 the results were TDP1 cell CPT inconclusive, ClpP mod inactive, IL1B secr inh inactive, DRD3 antagonist inactive, D3 ag inactive and TDP1 cell noCPT 16µM.
Screening O=C1CCCN1CCCNc1nc(NCc2ccccc2)nc2ccsc12 returned TDP1 cell CPT 18µM, ClpP mod inactive, IL1B secr inh inconclusive, DRD3 antagonist inactive, D3 ag inactive and TDP1 cell noCPT 18µM.
Screening COc1cc(CNC(=O)c2cnc(C)cn2)cc(OC)c1 returned TDP1 cell CPT inactive, ClpP mod inactive, IL1B secr inh inactive, DRD3 antagonist inactive, D3 ag inactive and TDP1 cell noCPT inactive.
Cc1cc(CNC(=O)COc2ccc(F)cc2)c2ccccc2n1 was read as TDP1 cell CPT inconclusive, ClpP mod inactive, IL1B secr inh inactive, DRD3 antagonist inactive, D3 ag inactive and TDP1 cell noCPT 21µM.
Screening CCOC(=O)C1CCCN1C(=O)C1(NC(C)=O)CCCC1 (stereo not drawn) returned TDP1 cell CPT inactive, ClpP mod inactive, IL1B secr inh inactive, DRD3 antagonist inactive, D3 ag inactive and TDP1 cell noCPT inactive.
Cc1ccccc1CNC(=O)CCCn1c(=O)c2cccn2c2cccnc21 was read as TDP1 cell CPT inconclusive, ClpP mod inactive, D3 ag inactive and TDP1 cell noCPT inconclusive.
